Measured values as given in PubChem BioAssay (EPA / NIEHS).
Records with an inconclusive call do not appear. Calls of active or inactive are those of the source. The calls were made as follows: active = hit-call score of the fitted dose curve at least 0.9, where 1 is the maximum; inconclusive = response in the unintended direction; inactive = score below 0.9.

Test system: not listed separately
Assay: CCTE_Mundy_HCI_iCellGluta_NOG_NeuriteCount: CCTE's Neurite Outgrowth Assay in iCellGluta cells for Neurite Count, Mundy Lab (AID 2284342);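 also: chemical exposure about 48 hours starting 2 hours after plating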
For `O=C(O)C(F)(F)C(F)(F)OC(F)(F)F`, the outcome was “inactive”.
With `FC(F)(F)C(F)(F)C(F)(F)C(F)(F)CCI` the outcome was “inactive”.
With `FC(F)(F)C(F)(F)C(F)(F)C(F)(F)C(F)(F)C(F)(F)C(F)(F)C(F)(F)F` the outcome was “inactive”.
In the case of `FC(F)(F)C(F)(F)C(F)(F)C(F)(F)C(F)(F)C(F)(F)C(F)(F)C(F)(F)CCS`, the outcome is reported as “inactive”.
With `O=C(O)C(F)(F)C(F)(F)C(F)(F)C(F)(F)C(F)(F)C(F)(F)C(F)(F)C(F)(F)Cl` the outcome was “inactive”.
In the case of `CC(CCl)OP(=O)(OC(C)CCl)OC(C)CCl` (configuration not stated), the outcome is reported as “inactive”.
In the case of `CC(C)(C)C(=O)CC(=O)C(F)(F)C(F)(F)C(F)(F)F`, the outcome is reported as “inactive”.
With `FC(F)(F)C(F)(F)C(F)(F)C(F)(F)C(F)(F)C(F)(F)CC1CO1` (configuration not stated) the outcome was “inactive”.
With `OCC(F)(F)C(F)(F)C(F)(F)C(F)F` the outcome was “inactive”.
In the case of `N=C(N)C(F)(F)C(F)(F)C(F)(F)C(F)(F)C(F)(F)C(F)(F)C(F)(F)F`, the outcome is reported as “inactive”.
For `C=C(C)C(=O)OCC(F)(F)C(F)(F)C(F)(F)F`, the outcome was “inactive”.
For `O=P(O)(O)OCCC(F)(F)C(F)(F)C(F)(F)C(F)(F)C(F)(F)C(F)(F)F`, the outcome was “inactive”.
In the case of `FC(F)(F)C(F)(F)C(F)(F)CI`, the outcome is reported as “inactive”.
With `C=CC(=O)OCC(F)(F)C(F)(F)C(F)(F)C(F)(F)COC(=O)C=C` the outcome was “inactive”.
In the case of `O=C(O)C(F)(F)C(F)(F)C(F)(F)F`, the outcome is reported as “inactive”.
For `OCC(F)(F)C(F)(F)C(F)(F)F`, the outcome was “inactive”.
With `O=C(CC(=O)C(F)(F)C(F)(F)F)C(F)(F)F` the outcome was “inactive”.
In the case of `OCCCC(F)(F)C(F)(F)C(F)(F)C(F)(F)C(F)(F)C(F)(F)C(F)(F)F`, the outcome is reported as “inactive”.

Test system: SERPINA7 (gene 6906)
Assay: CCTE_GLTED_hTBG: CCTE's human Thyroxine-binding Globulin (TBG) Inhibition Assay, Great Lakes Toxicology and Ecology Division (GLTED) Lab (AID 2284343);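 also: active chemicals lower fluorescence versus DMSO baseline by displacing probe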
Outline: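 Human thyroxine-binding globulin was exposed to each chemical for 2 hours, during which the ANSA probe could be displaced. Fluorescence was then measured at 380/475 nm, and loss of signal was analysed relative to DMSO.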
In the case of `FC(F)(F)C(F)(F)C(F)(F)C(F)(F)CCI`, the AC50 is reported as 46.7 µM (active).
With `O=S(=O)(O)c1ccc2ccccc2c1` the AC50 was 24.5 µM (active).
With `FC(F)(F)C(F)(F)C(F)(F)C(F)(F)C(F)(F)CCI` the AC50 was 27 µM (active).
For `CCCCC(CC)COP(=O)(O)OCC(CC)CCCC` (configuration not stated), the AC50 was 2.42 µM (active).
In the case of `O=C(O)C(F)(F)C(F)(F)C(F)(F)C(F)(F)C(F)(F)C(F)(F)C(F)(F)C(F)(F)Cl`, the AC50 is reported as 62.6 µM (active).
For `O=C(Cl)C(F)(F)C(F)(F)C(F)(F)C(F)(F)C(F)(F)C(F)(F)C(F)(F)C(F)(F)F`, the AC50 was 14.9 µM (active).
For `CC(Cc1ccc(O)c(O)c1)C(C)Cc1ccc(O)c(O)c1` (configuration not stated), the AC50 was 7.96 µM (active).
With `CCN(Cc1cccc(S(=O)(=O)O)c1)c1ccc(C(=C2C=CC(=[N+](CC)Cc3cccc(S(=O)(=O)O)c3)C=C2)c2ccc(O)cc2S(=O)(=O)[O-])cc1` the AC50 was 25.4 µM (active).
With `C=CC(=O)OCC(F)(F)C(F)(F)C(F)(F)C(F)(F)COC(=O)C=C` the AC50 was 18.2 µM (active).
